From PubChem BioAssay (NCI) come the findings set out here.

Where “and” joins values, the source holds several entries; their conditions need not be identical. Equal entries are not always repeated. Compounds without any hit were thinned out: in the full panel of roughly 83,000, 20% have a hit.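 Assay: single dose, 48 h. Readout: percent growth (0 = no net growth; negative = cell death). Active: <10.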 Unmarked numbers belong to inactive results. Calls of active or inactive are those of the source.

For the experiment, the system named is MDA-MB-468 breast. In words: NCI-60 one-dose screen, 48 h (100 = growth as untreated, 0 = no growth, -100 = all killed). Conditions: 10 µM unless noted.

Turning to `COc1cc(-c2cc(-c3nc4ccc(Cl)cc4[nH]3)[nH]n2)cc(OC)c1OC`, the growth is 35.9%. The result for `CN1CCN(Cc2ccc(NC(=O)c3cncc(C#Cc4cnc(N)c5ccncc45)c3)cc2C(F)(F)F)CC1` reads 35.5%.

Take `COc1ccc(C2CC(c3cccc(Nc4ccnc5cc(Cl)ccc45)c3)=NN2c2ccccc2)cc1` (stereo not given): the growth is 63.3%. With `N#CC1=C(c2ccc(Cl)cc2)Nc2c(c(-c3ccc(Cl)cc3)nn2-c2ccccc2)C12C(=O)Nc1ccc(Cl)cc12` (stereo not given), the growth is 52.9%. Regarding `COC(=O)c1ccc(NC(=S)N2CCc3ccc([N+](=O)[O-])cc3C2)cc1O`, the growth was 94.2%. For `NC(=NC1C2CC3CC(C2)CC1C3)Nc1ccc(I)cc1` (stereo not given), the growth is -3.88% (active). The value for `COC(=O)c1cncc(C(=O)Nc2ccc(-n3cnc4ccccc43)cc2)c1` was 101%. Regarding `COc1ccc(/C=C/c2cccc[n+]2C)cc1`, the growth is 73.8%. As to `COc1cc(N2C(=O)[C@H](O)C2c2ccc(SC)cc2)cc(OC)c1OC` (stereo not given in full), the growth is 3.3% (active).

As for `CCNC(=O)Oc1ccc(/C(=C(\C)c2ccccc2)c2ccc(OCCN3CCCCC3)cc2)cc1`, the growth is 76.6%. For `CCN(CC)CCCC(C)Nc1c2ccc(Cl)cc2nc2cc(OC)c(OC)cc12` (stereo not given), the growth was -44% (active). On to `CCOC(=O)c1c(-c2ccc(Cl)cc2)c(C#N)c(=O)n(-c2ccccc2CC)c1N`, for which the growth was 98.9%.

`N#CCCCCCn1c2ccccc2c2c3c(c4c5ccccc5n(CCCCCC#N)c4c21)C(=O)N(O)C3=O`: the growth was 87.8%.

For `COc1ccc(/C=C/C(=O)c2ccc(NC(=O)CSc3nnc(-c4cc(OC)c(OC)c(OC)c4)o3)cc2)cc1`, the growth was -60.5% (active). The result for `CC(=O)C(/C=N/C(N)=O)=C(/C)O` reads 109%; that for `COc1ccccc1/C=C/C(=O)/C=C/c1ccccc1OC`, -61.8% (active) and -11.8% (active); that for `CC1=CC2c3oc(-c4ccccc4)c(C(=O)c4ccccc4)c3CNC2C=C1` (stereo not given), 97.7%.

`CC(=O)O[C@H]1CC[C@]2(C)[C@H]3CC=C4[C@@H]5CC(C)(C)CC[C@]5(C(=O)NCCNCCNCCN)CC[C@@]4(C)[C@]3(C)CC[C@H]2C1(C)C`: the growth is -14.5% (active).

`CCOC(=O)c1c(Cl)c2c(n1Cc1ccc(OC)cc1)-c1oncc1CCC2`: the growth is 101%. In the case of `CC(C)(C)[Si](C)(C)OC1[C@@H](O[Si](C)(C)C(C)(C)C)[C@@H](CNC(=O)NC(=O)CCl)O[C@H]1n1cnc2c(NC(=O)Nc3ccccc3)ncnc21` (stereo not given in full), the growth is -64.6% (active).

Consider `CCOC(=O)C1=C(C)N=c2s/c(=C\c3ccccc3O)c(=O)n2C1c1ccc(OC)c2ccccc12` (stereo not given), for which the growth was -77.6% (active). Turning to `CC(C)(C)c1ccc(S(=O)(=O)N[C@H]2CC[C@H]3[C@@H]4CCc5cc(O)ccc5[C@H]4CC[C@]23C)cc1`, the growth was 57.8%. As for `O=C1c2ccccc2C2(c3ccc(O)cc3)c3ccccc3Oc3cccc1c32` (stereo not given), the growth is -8.79% (active). The value for `C=CCc1cc(OC)c(OC)c(OC)c1` was 91%; that for `CCCCC1COc2cccc3c2N1C=C/C3=C\C(=O)n1ccc2ccccc21` (stereo not given) was 12.3%; that for `c1cc[c]([Bi]([c]2ccccc2)[c]2ccccc2)cc1` was 84.7%. For the molecule `C=C1C(=O)O[C@H]2[C@H]1CC/C(C(=O)NCCCCCNC(=O)/C1=C/CC[C@@]3(C)O[C@H]3[C@H]3OC(=O)C(=C)[C@@H]3CC1)=C\CC[C@@]1(C)O[C@@H]21`, the growth is 94.9%. For the molecule `O=C(CC(=O)C(F)(F)C(F)(F)C(F)(F)F)c1cc2ccccc2o1`, the growth is 112%. `CCCCCCCCCCCC(=O)NCCC[N+](C)(C)CC(=O)[O-]`: the growth was 86.9%. The result for `NC1=C(/C(N)=N/O)C(c2ccccc2)c2ccc3ccccc3c2O1` (stereo not given) reads -1.49% (active); that for `COc1cc(C(=O)Nc2cc(OC)c3ccn(C)c3c2)cc2c1C[C@]1(C)CC[C@@H](O)C(C)(C)[C@H]1O2`, 8.94% (active); that for `CCCCn1c(-c2cccc(OC)c2)nc2cc(OC)c(OC)cc2c1=O`, 107%. Take `Cc1cc2c([nH]1)CSc1cc(S(=O)(=O)c3ccccc3)c(=O)[nH]c1-2`: the growth was 24% [100 µM]. Turning to `COc1ccc(C2CC(=O)c3c(O)cc(OC4OC(COC5OC(C)C(O)C(O)C5O)C(O)C(O)C4O)cc3O2)cc1O` (stereo not given), the growth was 96.9%. The result for `COc1ccc2c(c1)oc1c(C)c3c(c(C)c12)C(=O)N(N)C3=O` reads 59.7%.
